Measured values from PubChem BioAssay (NCATS).
Results filed as inconclusive are left out. The source made the active and inactive calls. Calls come from the whole dose curve; as a rule, active = well fitted inhibition curve with a large enough effect; inconclusive = small, poorly fitted or top-dose-only effect; inactive = flat fitted curve, though single readings scatter.

Assays:
[1] = system: CRL-7250; test: Cytotoxic Profiling of Annotated Libraries Using Quantitative High-Throughput Screening (AID 1296008); details: Five cell lines viability, CellTiter-Glo ATP luminescence, 48-72 h; max response: stronger effect = lower value; for max response: % is set by controls: 0 for no effect and ±100 for the full control effect
Procedure, shortened: (§1)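 Cytotoxicity was measured as CellTiter-Glo ATP luminescence, read after 10 min at room temperature. Compound treatment of the cells lasted 48 or 72 hr at 37 degrees Celsius in a qHTS format.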

[2] = system: HEK293; test: as above; details: Five cell lines viability, CellTiter-Glo ATP luminescence, 48-72 h; max response: stronger effect = lower value
Procedure, shortened: as §1

[3] = system: HaCat; test: as above; details: Five cell lines viability, CellTiter-Glo ATP luminescence, 48-72 h; max response: stronger effect = lower value
Procedure, shortened: as §1

[4] = system: KB-3-1; test: as above; details: Five cell lines viability, CellTiter-Glo ATP luminescence, 48-72 h; max response: stronger effect = lower value
Procedure, shortened: as §1

[5] = system: NIH3T3; test: as above; details: Five cell lines viability, CellTiter-Glo ATP luminescence, 48-72 h; max response: stronger effect = lower value
Procedure, shortened: as §1

[6] = system: HACAT; test: qHTS assay to identify novel small-molecules to repurpose for Merkel cell carcinoma treatment (AID 1296009); details: MCC and control cell lines, CellTiter-Glo viability, 72 h; at 44.8 µM (top of the series) unless noted
Procedure, shortened: (§2)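 After compound transfer in DMSO, plates were kept 72 hr at 37 degree celsius. Luminescent ATP signal from CellTiter-Glo served as viability measure, normalized against DMSO and no-cell controls.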

[7] = system: HEK293T; test: as above; details: MCC and control cell lines, CellTiter-Glo viability, 72 h; series mostly up to 44.8 µM
Procedure, shortened: as §2
Note: nearly all actives have a fitted effect of over 60% in size.

Cc1c(N2C(=O)c3ccc(C(=O)O)cc3C2=O)c(=O)n(-c2ccccc2)n1C
inactive: outcome [1] | outcome [2] | outcome [3] | outcome [4] | outcome [5] | outcome [6] | Potency [7]

CC1(C)CC[C@]2(C(=O)O[C@@H]3O[C@H](CO)[C@@H](O)[C@H](O)[C@H]3O)CC[C@]3(C)C(=CCC4[C@@]5(C)C[C@@H](O)[C@H](O)[C@@](C)(CO)C5CC[C@]43C)C2C1 (stereo not given in full)
inactive: max response [1] 1.73% | outcome [2] | outcome [3] | outcome [4] | max response [5] -1.65% | outcome [6] inactive [at 17.4 µM] | Potency [7]

C=C1C2(CCC(=O)OC2(C)C)CC(OC(=O)/C(C)=C/C)C2(C)C13OC14C(=O)OC(C)(C(=O)C12C(=O)OC4C)C3OC(C)=O (stereo not given)
inactive: outcome [1] | outcome [2] | outcome [3] | max response [4] 6.83% | max response [5] 4.63% | outcome [6] inactive [at 17.4 µM] | Potency [7]

CC(=O)N[C@H]1CCN(c2ccc(C3=NOC(CN[S+](=O)([O-])C(C)C)C3)cc2F)C1 (stereo not given in full)
inactive: max response [1] 3.89% | outcome [2] | outcome [3] | max response [4] -0.511% | outcome [5] | outcome [6] | Potency [7]

CC1=C2C(=O)C=C(CO)[C@@H]2[C@H]2OC(=O)[C@H](C)[C@@H]2[C@@H](O)C1
inactive: outcome [1] | outcome [2] | outcome [3] | max response [4] 1.39% | max response [5] -3.32% | outcome [6] | Potency [7]

CC(C)CC(=O)O[C@@H]1OC=C(CO[C@@H]2O[C@H](CO[C@@H]3O[C@H](CO)[C@@H](O)[C@H](O)[C@H]3O)[C@@H](O)[C@H](O)[C@H]2O)[C@H]2C[C@H](O)[C@@H](CO)[C@@H]12
inactive: max response [1] 4.5% | outcome [2] | outcome [3] | outcome [4] | max response [5] 0.598% | outcome [6] inactive [at 17.4 µM] | Potency [7]

C[C@@H]1CC[C@]2(C)C(C[C@@H](O)[C@H](O)[C@]23CO3)[C@@]1(C)CCc1ccoc1 (stereo not given in full)
inactive: outcome [1] | outcome [2] | outcome [3] | max response [4] 7.33% | max response [5] -3.46% | outcome [6] | Potency [7]

C/C=C1/[C@H](O[C@@H]2O[C@H](CO)[C@@H](O)[C@H](O)[C@H]2O)OC=C(C(=O)OC)[C@H]1CC(=O)O[C@@H]1O[C@H](CO)[C@@H](O)[C@H](O)[C@H]1O
inactive: outcome [1] | outcome [2] | outcome [3] | outcome [4] | max response [5] 4.1% | outcome [6] inactive [at 17.4 µM] | Potency [7]

C[C@@H]1O[C@@H](OC[C@H]2O[C@@H](OCC3CCC4CC3C4(C)C)[C@H](O)[C@@H](O)[C@@H]2O)[C@H](O)[C@H](O)[C@H]1O (stereo not given in full)
inactive: max response [1] -0.807% | outcome [2] | outcome [3] | max response [4] 6.44% | max response [5] -1.43% | outcome [6] inactive [at 17.4 µM] | Potency [7]

CC(=O)O[C@@H]1C[C@@]23C[C@@]24CC[C@H](OC2OC[C@@H](O)[C@H](O)[C@H]2O)C(C)(C)[C@@H]4CC[C@H]3[C@]2(C)CC3OC4(C[C@@H](C)C3[C@@]12C)OCC1(C)OC14 (stereo not given in full)
inactive: max response [1] -1.36% | outcome [2] | outcome [3] | max response [4] -4.87% | max response [5] 3.69% | outcome [6] inactive [at 17.4 µM] | Potency [7]

CC(C)c1ccc(CC(=O)N2CCC[C@@H](c3cccc(OC(C)(C)C(=O)O)c3)C2)cc1
inactive: max response [1] -8.91% | outcome [2] | outcome [3] | outcome [4] | max response [5] -2.06% | outcome [6] | Potency [7]

COc1ccc2cc(OCC3(C(=O)O)CN(C(=O)c4ccc(F)cc4)C3)ccc2c1
inactive: outcome [1] | outcome [2] | outcome [3] | max response [4] 1.45% | outcome [5] | outcome [6] | Potency [7]

NCCOCCOCCNC(=O)Cc1ccc(Nc2nc(NCc3ccc(F)cc3)nc(NCC3CCCCC3)n2)cc1
inactive: outcome [1] | outcome [2] | outcome [3] | outcome [4] | outcome [5] | outcome [6] | Potency [7]

FC(F)(F)c1cc(C(F)(F)F)c2ccc3nc(-c4nnco4)cn3c2n1
inactive: outcome [1] | outcome [2] | outcome [3] | max response [4] -10% | outcome [5] | outcome [6] | Potency [7]

CCCOc1ccn2c(C(C)=O)cc(-c3ccccc3S(C)(=O)=O)c2c1
inactive: outcome [1] | outcome [2] | outcome [3] | max response [4] 3.55% | max response [5] -3.04% | outcome [6] | Potency [7]

CC(C)(O)c1ccc2c(c1)C(O)CC1C(C)(C(=O)O)CCCC21C (stereo not given)
inactive: max response [1] -4.52% | outcome [2] | outcome [3] | max response [4] 3.03% | outcome [5] | outcome [6] | Potency [7]

O=C(c1ccc(NS(=O)(=O)c2cccc3cccnc23)cc1)N1CCN(CC2CC2)CC1
inactive: max response [1] -4.28% | outcome [2] | outcome [3] | max response [4] -0.69% | max response [5] 0.212% | outcome [6] | Potency [7]

CC[C@H]1OC(=O)[C@H](C)[C@@H](OC2C[C@@](C)(OC)[C@@H](O)[C@H](C)O2)[C@H](C)[C@@H](OC2O[C@H](C)C[C@H](NC)[C@H]2O)[C@](C)(O)C[C@@H](C)CN(C)[C@H](C)[C@@H](O)[C@]1(C)O (stereo not given in full)
inactive: outcome [1] | outcome [2] | outcome [3] | max response [4] -2.3% | max response [5] -0.0862% | outcome [6] | Potency [7]

CC1CCC2(C(=O)OC3OC(CO)C(O)C(O)C3O)CCC3(C)C(=CCC4C5(C)CC(O)C(O)C(C)(C(=O)O)C5CCC43C)C2C1(C)O (stereo not given)
inactive: max response [1] 3.23% | outcome [2] | outcome [3] | max response [4] 1.03% | outcome [5] | outcome [6] inactive [at 17.4 µM] | Potency [7]

CC(CCC1(O)OC2CC3C4CCC5CC(O[C@@H]6O[C@H](CO)[C@@H](O)[C@H](O)[C@H]6O[C@@H]6OC[C@@H](O)[C@H](O)[C@H]6O)C(O)CC5(C)C4CCC3(C)C2C1C)CO[C@@H]1O[C@H](CO)[C@@H](O)[C@H](O)[C@H]1O (stereo not given in full)
inactive: max response [1] -0.157% | outcome [2] | outcome [3] | outcome [4] | outcome [5] | outcome [6] inactive [at 9.27 µM] | outcome [7] inactive [at 9.27 µM]

CCCCNC(=O)[C@@H]1Cc2ccccc2N1C(=O)[C@@H](N)CC
inactive: max response [1] -0.785% | outcome [2] | outcome [3] | max response [4] 6.18% | max response [5] 3.92% | outcome [6] | Potency [7]

COC(=O)CC[C@@H](C)[C@H]1CC[C@H]2[C@@H]3CC(=O)[C@H]4C[C@H](OC(C)=O)CC[C@]4(C)[C@H]3CC[C@]12C
inactive: max response [1] -2.01% | outcome [2] | outcome [3] | outcome [4] | max response [5] -0.377% | outcome [6] | Potency [7]

O=C(/C=C/c1ccc(O)cc1)OCC1=C[C@@H](O)[C@@H]2C=CO[C@@H](O[C@@H]3O[C@H](CO)[C@@H](O)[C@H](O)[C@H]3O)[C@H]12
inactive: max response [1] -2.56% | outcome [2] | outcome [3] | outcome [4] | outcome [5] | outcome [6] inactive [at 17.4 µM] | Potency [7]

CC1[C@@H](O)[C@@H](O)C2[C@]3(C)C(C[C@H]4OC(=O)[C@H](O)[C@]1(O)[C@@]24C)C(C)(O)C[C@H](O)[C@H]3O (stereo not given in full)
inactive: outcome [1] | outcome [2] | outcome [3] | max response [4] 4.32% | outcome [5] | outcome [6] inactive [at 17.4 µM] | Potency [7]

COc1cc(CCc2ccccc2)c(C(=O)O)c2c1CC(C(C)(C)O)O2 (stereo not given)
inactive: outcome [1] | outcome [2] | outcome [3] | outcome [4] | outcome [5] | outcome [6] | Potency [7]

COc1ccc(C(O[C@@H]2O[C@H](CO)[C@@H](O)[C@H](O)[C@H]2O)C(CO)Oc2ccc(/C=C/CO)cc2OC)cc1O (stereo not given in full)
inactive: outcome [1] | outcome [2] | outcome [3] | outcome [4] | outcome [5] | outcome [6] inactive [at 17.4 µM] | Potency [7]

CCOc1ccc(C(Nc2ccccn2)c2ccc3ccc(C)nc3c2O)cc1C (stereo not given)
inactive: outcome [1] | outcome [2] | outcome [3] | max response [4] -0.87% | max response [5] -16.7% | outcome [6] | Potency [7]

COC(=O)[C@@]1(O)C=CC[C@@H]2[C@@]3(C)C[C@@H](c4ccoc4)OC(=O)[C@H]3CC[C@]21C
inactive: outcome [1] | outcome [2] | outcome [3] | max response [4] 0.0207% | outcome [5] | outcome [6] | Potency [7]

CCCCCCc1cccc(NC(=O)[C@H](N)CCP(=O)(O)O)c1
inactive: outcome [1] | outcome [2] | outcome [3] | outcome [4] | max response [5] -1.22% | outcome [6] inactive [at 9.27 µM] | outcome [7] inactive [at 9.27 µM]

CC1(C)OC(=O)C(OCC2CC2)=C1c1ccc(S(C)(=O)=O)cc1
inactive: outcome [1] | outcome [2] | outcome [3] | outcome [4] | outcome [5] | outcome [6] | Potency [7]

CC1CCC2(C(=O)OC3OC(CO)C(O)C(O)C3O)CCC3(C(=O)O)C(=CCC4C5(C)CCC(OC6OC(C)C(O)C(O)C6O)C(C)(C)C5CCC43C)C2C1C (stereo not given)
inactive: max response [1] 1.53% | outcome [2] | outcome [3] | outcome [4] | max response [5] 4.68% | outcome [6] inactive [at 17.4 µM] | Potency [7]

CC1OC(OC2C(C)OC(OC3C(OC(=O)/C=C/c4ccc(O)cc4)C(CO)OC(OC4(COC(=O)/C=C/c5ccc(O)cc5)OC(CO)C(O)C4O)C3OC3OCC(O)(CO)C3O)C(O)C2O)C(O)C(O)C1O (stereo not given)
inactive: max response [1] -0.0903% | outcome [2] | outcome [3] | max response [4] 4.29% | outcome [5] | outcome [6] inactive [at 9.27 µM] | outcome [7] inactive [at 9.27 µM]

C=C1CC[C@H]2[C@@](C)(CCC(O)[C@@]2(C)CO)[C@@H]1C/C=C(/C(=O)O)C(O)CO (stereo not given in full)
inactive: outcome [1] | outcome [2] | outcome [3] | max response [4] 7.71% | outcome [5] | outcome [6] | Potency [7]

C/C=C/C=C/C=C/C(=O)O[C@@H]1C=C(CO)C(O)(C(=O)O)[C@@]2(C)CCCC(C)(C)[C@H]12 (stereo not given in full)
inactive: max response [1] 2.37% | outcome [2] | outcome [3] | max response [4] 0.213% | max response [5] -2.73% | outcome [6] inactive [at 17.4 µM] | Potency [7]

CCOC(=O)[C@H](CCc1ccccc1)CC1(C(=O)N[C@H]2CCc3ccccc3N(CC(=O)O)C2=O)CCCC1
inactive: max response [1] -3.46% | outcome [2] | outcome [3] | max response [4] -2.38% | max response [5] 3.76% | outcome [6] | Potency [7]
